Results as given in PubChem BioAssay (Tox21).
Records with an inconclusive call do not appear. Entries that show only a call come without a potency. Calls of active or inactive are those of the source. Unless noted, calls follow the shape of the dose curve; as a rule, active = well fitted curve in the direction sought with a large enough effect in the repeat runs; inconclusive = weak or mixed curves; inactive = no such curve, though single readings can be large; an effect the other way counts as inactive or inconclusive.

Legend:
[1] = qHTS assay to identify small molecule antagonists of the thyroid receptor (TR) signaling pathway (AID 743065); also: nearly all actives have a fitted effect of over 55% in size; also: potency is read from the fitted curve at half-maximal effect
Procedure, shortened: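 Antagonism measured as loss of luciferase signal in GH3 cells stably carrying a TRE-luciferase reporter, co-treated with compound and T3 (1 nM final) for 23.5 h at 37 C. Viability was read in the same well by CellTiter-Fluor.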

[2] = test system: thyroid hormone receptor (rat, GH3 cells); experiment: qHTS assay to identify small molecule agonists of the thyroid receptor (TR) signaling pathway (AID 743066; calls by dose curve)
[3] = qHTS assay to identify small molecule antagonists of the estrogen receptor alpha (ER-alpha) signaling pathway - cell viability counter screen (AID 743074; calls by dose curve;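 also: HEK293 cells carrying ER-alpha-UAS-bla reporter stimulated with 17beta-estradiol; nearly all actives have a fitted effect of over 45% in size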)
[4] = qHTS assay to identify small molecule antagonists of the estrogen receptor alpha (ER-alpha) signaling pathway using the BG1 cell line - cell viability counter screen (AID 743081);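 also: compound given together with 17beta-estradiol as the ER stimulus; series mostly up to about 70 µM; nearly all actives have a fitted effect of over 45% in size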
[5] = target: Aromatase (Homo sapiens) (UniProt P11511); experiment: qHTS assay to identify aromatase inhibitors (AID 743083); also: series mostly up to about 70 µM; nearly all actives have a fitted effect of over 55% in size
[6] = qHTS assay to identify aromatase inhibitors - cell viability counter screen (AID 743084);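 also: cells stimulated with testosterone during compound exposure; nearly all actives have a fitted effect of over 55% in size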
[7] = target: Aryl hydrocarbon receptor (Homo sapiens) (UniProt P35869); experiment: qHTS assay to identify small molecule that activate the aryl hydrocarbon receptor (AhR) signaling pathway (AID 743085);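 also: HG2L7.5c1 human HepG2 liver cells with stably integrated DRE-driven firefly reporter; series mostly up to about 70 µM; nearly all actives have a fitted effect of over 15% in size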
Procedure, shortened: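 Compounds were tested in HepG2 hepatocellular carcinoma cells harbouring a stably integrated luciferase gene under control of 20 DREs. Increased reporter signal after 24 h treatment at 37C was taken as AhR activation.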

[8] = qHTS assay to identify small molecule that activate the aryl hydrocarbon receptor (AhR) signaling pathway - cell viability counter screen (AID 743086);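 also: HepG2 liver cells carrying the AhR DRE luciferase reporter; series mostly up to about 70 µM; nearly all actives have a fitted effect of over 45% in size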
Procedure, shortened: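 Cytotoxicity counter screen: CellTiter-Fluor signal (30 min, 37 C) in 4000 HepG2 cells/well carrying the DRE-luciferase reporter, following 24 h compound exposure at 37 C.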

[9] = target: Peroxisome proliferator-activated receptor gamma (Homo sapiens) (UniProt P37231); experiment: qHTS assay to identify small molecule agonists of the peroxisome proliferator-activated receptor gamma (PPARg) signaling pathway (AID 743094; active = well fitted activation curve with a large enough effect in the signal ratio in the repeat runs, not every such curve was filed as active; the % refers to the signal ratio)
Procedure, shortened: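 Compounds dissolved in DMSO were added to PPARg UAS-bla HEK293H cells for 17 h at 37C, and reporter expression was quantified by fluorescence intensity after 1 h with LiveBLAzer B/G FRET substrate.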

[10] = target: Peroxisome proliferator-activated receptor gamma (Homo sapiens) (UniProt P37231); experiment: qHTS assay to identify small molecule antagonists of the peroxisome proliferator-activated receptor gamma (PPARg) signaling pathway (AID 743191; calls by dose curve; also: series mostly up to about 63 µM; nearly all actives have a fitted effect of over 30% in size)
Procedure, shortened: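 Beta-lactamase reporter under UAS control in HEK293H PPARg-bla cells; compound treatment 17 h at 37C. Read-out: fluorescence intensity after 1 h room-temperature incubation with LiveBLAzer B/G FRET substrate.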

[11] = qHTS assay to identify small molecule antagonists of the peroxisome proliferator-activated receptor gamma (PPARg) signaling pathway - cell viability counter screen (AID 743194); also: nearly all actives have a fitted effect of over 55% in size
Procedure, shortened: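 Viability was measured as CellTiter-Glo luminescence in GeneBLAzer PPARg UAS-bla HEK293H cells. These cells had been exposed 17 h at 37 C to compounds together with rosiglitazone at 50 nM final, with the beta-lactamase readout taken in the same wells.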

[12] = qHTS assay for small molecule agonists of the antioxidant response element (ARE) signaling pathway (AID 743202; active = well fitted activation curve with a large enough effect in the signal ratio in the repeat runs, not every such curve was filed as active; the % refers to the signal ratio)
Procedure, shortened: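 Quantitative high-throughput format in HepG2 cells bearing an integrated ARE-beta-lactamase reporter. Compound exposure lasted 16 h at 37 C, and fluorescence was read 2 h after adding LiveBLAzer B/G substrate at room temperature.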

[13] = qHTS assay for small molecule activators of the heat shock response signaling pathway - cell viability counter screen (AID 743209); also: nearly all actives have a fitted effect of over 50% in size; also: potency is read from the fitted curve at half-maximal effect
Procedure, shortened: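 Readout: CellTiter-Glo luminescence, 30 min at room temperature. System: HSE-bla HeLa cells, 1500/well, plated overnight. Treatment: compounds in DMSO, 5 h at 37 C.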

[14] = qHTS assay for small molecule activators of the heat shock response signaling pathway (AID 743210; active = well fitted activation curve with a large enough effect in the signal ratio in the repeat runs, with a control signal flat, not every such curve was filed as active; the % refers to the signal ratio;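 also: HeLa cells with beta-lactamase reporter driven by heat shock elements; series mostly up to about 63 µM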)
Procedure, shortened: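 HeLa HSE-bla cells, overnight plating; cpd in DMSO 5 h, 37 C; LiveBLAzer B/G FRET substrate 2.5 h RT; fluorescence intensity read.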

[15] = target: Estrogen receptor (Homo sapiens) (UniProt P03372); experiment: qHTS assay to identify small molecule antagonists of the estrogen receptor alpha (ER-alpha) signaling pathway (AID 743069; active = well fitted curve in the direction sought with a large enough effect in the signal ratio in the repeat runs, not every such curve was filed as active; the % refers to the signal ratio)
Procedure, shortened: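 ER-alpha-UAS-bla GripTite HEK293 line; 2% charcoal-stripped FBS overnight; plated, 4 hr 37C/5% CO2; cpd in DMSO + 17beta-estradiol, 18 hr 37C; LiveBLAzer B/G FRET substrate 2 hr RT; fluorescence intensity.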

[16] = target: Estrogen receptor (Homo sapiens) (UniProt P03372); experiment: qHTS assay to identify small molecule agonists of the estrogen receptor alpha (ER-alpha) signaling pathway (AID 743075; calls by dose curve;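 also: HEK293 GripTite cells with ER-alpha and UAS-driven beta-lactamase reporter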)
[17] = target: Estrogen receptor (Homo sapiens) (UniProt P03372); experiment: qHTS assay to identify small molecule agonists of the estrogen receptor alpha (ER-alpha) signaling pathway using the BG1 cell line (AID 743079); also: nearly all actives have a fitted effect of over 20% in size; also: potency is read from the fitted curve at half-maximal effect
[18] = qHTS assay for small molecule agonists of the antioxidant response element (ARE) signaling pathway - cell viability counter screen (AID 743203; calls by dose curve; also: nearly all actives have a fitted effect of over 55% in size)
Procedure, shortened: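 Following 16 hrs of compound treatment at 37C, HepG2 cells with an ARE-controlled beta-lactamase gene were lysed with CellTiter-Glo. Luminescence was read after 30 min at room temperature.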

[19] = qHTS assay to identify small molecule antagonists of the estrogen receptor alpha (ER-alpha) signaling pathway using the BG1 cell line (AID 743080; calls by dose curve;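 also: BG1 cells stimulated with 17beta-estradiol alongside compound; series mostly up to about 70 µM; nearly all actives have a fitted effect of over 25% in size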)
Procedure, shortened: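 BG1-Luc-4E2 cells (endogenous full-length ER-alpha, 4xERE luciferase) hormone-starved 5 days in charcoal-stripped FBS, plated 4,000/well for 24 h, then compound plus 17beta-estradiol for 21.5 h at 37 C; ONE-Glo luminescence read.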

Chain of Peroxisome proliferator-activated receptor gamma (Homo sapiens) (P37231 whole entry, looked up): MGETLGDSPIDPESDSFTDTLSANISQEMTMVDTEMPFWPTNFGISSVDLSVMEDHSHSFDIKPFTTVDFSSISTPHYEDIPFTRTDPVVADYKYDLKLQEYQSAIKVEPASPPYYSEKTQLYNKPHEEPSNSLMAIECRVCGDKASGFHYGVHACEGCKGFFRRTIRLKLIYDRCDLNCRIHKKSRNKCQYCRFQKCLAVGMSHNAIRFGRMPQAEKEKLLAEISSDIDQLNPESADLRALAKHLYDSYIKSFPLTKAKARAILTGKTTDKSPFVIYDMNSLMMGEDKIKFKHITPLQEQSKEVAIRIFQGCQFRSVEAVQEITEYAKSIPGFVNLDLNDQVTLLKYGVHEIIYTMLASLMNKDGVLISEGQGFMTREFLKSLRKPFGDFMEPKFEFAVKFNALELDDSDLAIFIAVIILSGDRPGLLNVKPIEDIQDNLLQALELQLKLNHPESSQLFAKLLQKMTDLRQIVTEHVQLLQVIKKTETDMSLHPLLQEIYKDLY
Chain of Estrogen receptor (Homo sapiens) (P03372 whole entry, looked up): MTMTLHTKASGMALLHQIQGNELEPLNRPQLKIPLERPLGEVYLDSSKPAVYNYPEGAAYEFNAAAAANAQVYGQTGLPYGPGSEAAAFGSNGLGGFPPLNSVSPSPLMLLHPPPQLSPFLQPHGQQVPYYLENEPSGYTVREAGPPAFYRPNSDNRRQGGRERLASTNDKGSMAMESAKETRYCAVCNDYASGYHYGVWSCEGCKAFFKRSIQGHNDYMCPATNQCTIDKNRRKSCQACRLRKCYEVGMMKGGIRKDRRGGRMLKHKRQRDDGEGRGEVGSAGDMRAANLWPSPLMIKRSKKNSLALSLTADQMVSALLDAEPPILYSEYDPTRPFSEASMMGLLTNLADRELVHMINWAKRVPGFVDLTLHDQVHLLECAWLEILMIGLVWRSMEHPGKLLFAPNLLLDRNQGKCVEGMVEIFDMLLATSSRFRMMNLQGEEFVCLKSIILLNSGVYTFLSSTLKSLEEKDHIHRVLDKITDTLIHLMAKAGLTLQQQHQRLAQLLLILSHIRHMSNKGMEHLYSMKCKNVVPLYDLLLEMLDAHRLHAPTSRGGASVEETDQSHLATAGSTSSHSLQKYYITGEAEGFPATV
Chain of Aromatase (Homo sapiens) (P11511 whole entry, looked up): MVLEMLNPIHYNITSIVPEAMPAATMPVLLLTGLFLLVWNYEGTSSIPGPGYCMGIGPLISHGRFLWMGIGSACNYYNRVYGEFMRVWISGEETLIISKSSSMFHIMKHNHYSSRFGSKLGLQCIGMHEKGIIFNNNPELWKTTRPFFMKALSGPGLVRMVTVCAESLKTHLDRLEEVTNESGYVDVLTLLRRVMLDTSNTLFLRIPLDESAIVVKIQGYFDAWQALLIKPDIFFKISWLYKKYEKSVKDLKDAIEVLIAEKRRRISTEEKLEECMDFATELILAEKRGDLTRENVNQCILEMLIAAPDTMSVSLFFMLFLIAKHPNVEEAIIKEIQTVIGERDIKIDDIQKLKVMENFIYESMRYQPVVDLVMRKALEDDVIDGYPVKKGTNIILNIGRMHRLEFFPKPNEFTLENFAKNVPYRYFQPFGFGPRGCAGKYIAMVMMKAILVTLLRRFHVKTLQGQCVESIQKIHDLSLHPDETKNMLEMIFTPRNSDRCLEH
Chain of Aryl hydrocarbon receptor (Homo sapiens) (P35869 whole entry, looked up): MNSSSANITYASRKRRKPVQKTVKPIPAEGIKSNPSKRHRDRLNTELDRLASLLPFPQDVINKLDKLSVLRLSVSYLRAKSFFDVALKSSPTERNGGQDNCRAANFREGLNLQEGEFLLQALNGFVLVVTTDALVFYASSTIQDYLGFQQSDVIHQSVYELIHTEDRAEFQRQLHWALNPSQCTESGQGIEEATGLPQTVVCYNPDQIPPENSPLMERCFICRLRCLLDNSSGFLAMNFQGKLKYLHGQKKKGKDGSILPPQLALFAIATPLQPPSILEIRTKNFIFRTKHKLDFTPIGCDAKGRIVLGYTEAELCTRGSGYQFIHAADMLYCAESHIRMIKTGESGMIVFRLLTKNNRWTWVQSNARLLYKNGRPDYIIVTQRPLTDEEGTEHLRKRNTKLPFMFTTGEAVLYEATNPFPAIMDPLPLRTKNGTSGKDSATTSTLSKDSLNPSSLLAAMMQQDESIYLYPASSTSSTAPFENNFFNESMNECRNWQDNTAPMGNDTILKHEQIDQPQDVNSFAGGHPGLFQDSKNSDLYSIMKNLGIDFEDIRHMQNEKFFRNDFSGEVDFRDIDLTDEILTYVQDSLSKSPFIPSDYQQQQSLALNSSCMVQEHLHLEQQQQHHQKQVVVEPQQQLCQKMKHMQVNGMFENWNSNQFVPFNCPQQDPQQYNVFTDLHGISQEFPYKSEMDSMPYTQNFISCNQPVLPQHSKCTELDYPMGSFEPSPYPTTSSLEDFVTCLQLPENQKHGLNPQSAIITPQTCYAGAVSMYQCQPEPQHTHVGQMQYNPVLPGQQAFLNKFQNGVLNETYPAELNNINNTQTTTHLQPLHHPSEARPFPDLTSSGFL

Row | Compound | Potency [1] | outcome [2] | outcome [3] | Potency [4] | outcome [5] | Potency [6] | Potency [7] | Potency [8] | Potency [9] | outcome [10] | outcome [11] | Potency [12] | Potency [13] | outcome [14] | outcome [15] | Potency [16] | Potency [17] | outcome [18] | outcome [19]
1 | CC(N)CCCC(C)(C)O (stereo unspecified) | inactive | inactive | inactive | inactive | inactive | inactive | inactive | inactive | inactive | inactive | inactive | inactive | inactive | inactive | – | – | – | – | –
2 | O=Cc1ccccc1Cl | inactive | inactive | inactive | inactive | inactive | – | inactive | inactive | inactive | inactive | inactive | inactive | inactive | inactive | – | – | – | – | –
3 | CCCC(=O)OC/C=C(\C)CCC=C(C)C | inactive | inactive | inactive | – | inactive | inactive | – | inactive | inactive | inactive | inactive | inactive | inactive | inactive | inactive | inactive | inactive | inactive | –
4 | Cc1c(N)cccc1Cl | inactive | inactive | – | inactive | inactive | inactive | – | inactive | inactive | inactive | inactive | – | inactive | inactive | inactive | inactive | – | inactive | inactive
5 | CC(CO)(CO)CO | inactive | inactive | inactive | inactive | inactive | inactive | inactive | – | inactive | – | inactive | inactive | inactive | inactive | inactive | inactive | – | inactive | inactive
6 | COc1cc2c(cc1OC)C(=O)C(CC1CCN(Cc3ccccc3)CC1)C2 (stereo unspecified) | 26.6 µM (active) | inactive | inactive | inactive | inactive | inactive | – | inactive | inactive | – | inactive | – | inactive | inactive | – | inactive | 26.6 µM (active) | – | –
7 | CC(C)c1ccc(C=O)cc1 | inactive | inactive | inactive | inactive | inactive | inactive | inactive | inactive | inactive | inactive | – | inactive | inactive | inactive | inactive | inactive | inactive | inactive | –
8 | CC1=C(C(=O)O)N2C(=O)[C@@H](NC(=O)[C@H](N)C3=CCC=CC3)[C@H]2SC1 | inactive | inactive | – | – | inactive | inactive | inactive | inactive | inactive | inactive | inactive | inactive | inactive | – | inactive | inactive | inactive | inactive | –
9 | CCCC(=O)OCCC(C)CCC=C(C)C (stereo unspecified) | inactive | inactive | inactive | inactive | inactive | inactive | inactive | inactive | inactive | – | inactive | inactive | 49 µM (active) | – | – | – | – | inactive | –
10 | CCCCCCCCCCCCCCCCCCOCCO | inactive | inactive | inactive | inactive | inactive | inactive | inactive | inactive | inactive | inactive | inactive | inactive | inactive | inactive | inactive | inactive | inactive | – | inactive
11 | [O]=[Mo](=[O])=[O] | inactive | inactive | inactive | inactive | inactive | inactive | inactive | – | – | – | inactive | inactive | inactive | inactive | inactive | inactive | inactive | inactive | inactive
12 | O=C=NCC1CCCC(CN=C=O)C1 (stereo unspecified) | – | inactive | inactive | inactive | inactive | inactive | inactive | inactive | inactive | inactive | inactive | – | inactive | inactive | inactive | inactive | inactive | inactive | inactive
13 | CCC(=O)CC | – | inactive | inactive | inactive | inactive | inactive | inactive | inactive | inactive | inactive | inactive | inactive | inactive | inactive | – | – | – | inactive | –
14 | O=C1NC(c2ccccc2)(c2ccccc2)C(=O)N1COP(=O)(O)O | – | – | – | – | – | – | – | – | – | inactive | inactive | inactive | inactive | inactive | – | – | – | inactive | –
15 | OC[C@@H](O)C(O)[C@@H](O)CO (stereo partly specified) | – | inactive | – | inactive | inactive | inactive | inactive | inactive | inactive | inactive | inactive | – | inactive | inactive | – | – | – | inactive | –
16 | [O-][n+]1cccc(/C(Cl)=N/OC[C@@H](O)CN2CCCCC2)c1 | – | – | – | – | – | – | – | – | – | – | inactive | inactive | inactive | inactive | – | – | – | inactive | –
17 | CN1C[C@@H]2C[C@H]1CN2c1cc2c(cc1F)c(=O)c(C(=O)O)cn2C1CC1 | – | inactive | inactive | inactive | inactive | inactive | inactive | inactive | inactive | inactive | inactive | inactive | inactive | inactive | – | inactive | inactive | inactive | –
18 | CCC(C(=O)OCCN1CCOC(c2ccccc2)C1C)c1ccccc1 (stereo unspecified) | – | – | – | – | – | – | – | – | – | – | inactive | inactive | inactive | inactive | – | – | – | inactive | –
19 | COCCc1ccccn1 | – | – | – | – | – | – | – | – | – | inactive | inactive | inactive | – | inactive | – | – | – | inactive | –
20 | COc1cc2c(cc1OC)CN(C(=O)[C@H](C)N[C@@H](CCc1ccccc1)C(=O)O)[C@H](C(=O)O)C2 | – | – | – | – | – | – | – | – | – | – | inactive | inactive | inactive | inactive | – | – | – | inactive | –
21 | CC(C)(CO)C(O)C(=O)NCCCO (stereo unspecified) | – | – | inactive | inactive | inactive | inactive | inactive | inactive | – | – | inactive | inactive | inactive | inactive | inactive | inactive | inactive | – | inactive
22 | CC(C)C[C@@H]1[C@H](c2ccccc2)OC(=O)N1CCCN1CCCCCC1 | – | – | – | – | – | – | – | – | – | inactive | inactive | inactive | inactive | inactive | – | – | – | inactive | –
